Shown are actives, neighbours in structure and some others; about 4.7% of the full set was active somewhere.
MPTP block: blocks calcium-induced mitochondrial swelling | isolated mouse mitochondria, Ca2+ swelling absorbance, 30 min | inhibition, % at 10 µM | actives 1.4% (n = 360,000) | AID 602449;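 active means inhibition of 50% or more, scaled per plate between neutral and stimulator controls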;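 further: 0% = DMSO wells given calcium and 100% = 1 mM EGTA wells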
DSG3 Ab inh: blocks pemphigus antibody binding to human desmoglein-3; P32926; DSG3-coupled beads, scFv-anti-DSG3-GFP binding, flow cytometry; stronger effect = lower value; binding (percent of control), % at 10 µM; actives 0.48% (n = 310,000);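 active means binding more than 3 SD below its plate's average and above zero; inconclusive means below that plate limit but binding exactly zero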;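 further: hits lower antibody fragment binding to DSG3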
Target sequence (P32926 whole entry, looked up, the tested form may be a part): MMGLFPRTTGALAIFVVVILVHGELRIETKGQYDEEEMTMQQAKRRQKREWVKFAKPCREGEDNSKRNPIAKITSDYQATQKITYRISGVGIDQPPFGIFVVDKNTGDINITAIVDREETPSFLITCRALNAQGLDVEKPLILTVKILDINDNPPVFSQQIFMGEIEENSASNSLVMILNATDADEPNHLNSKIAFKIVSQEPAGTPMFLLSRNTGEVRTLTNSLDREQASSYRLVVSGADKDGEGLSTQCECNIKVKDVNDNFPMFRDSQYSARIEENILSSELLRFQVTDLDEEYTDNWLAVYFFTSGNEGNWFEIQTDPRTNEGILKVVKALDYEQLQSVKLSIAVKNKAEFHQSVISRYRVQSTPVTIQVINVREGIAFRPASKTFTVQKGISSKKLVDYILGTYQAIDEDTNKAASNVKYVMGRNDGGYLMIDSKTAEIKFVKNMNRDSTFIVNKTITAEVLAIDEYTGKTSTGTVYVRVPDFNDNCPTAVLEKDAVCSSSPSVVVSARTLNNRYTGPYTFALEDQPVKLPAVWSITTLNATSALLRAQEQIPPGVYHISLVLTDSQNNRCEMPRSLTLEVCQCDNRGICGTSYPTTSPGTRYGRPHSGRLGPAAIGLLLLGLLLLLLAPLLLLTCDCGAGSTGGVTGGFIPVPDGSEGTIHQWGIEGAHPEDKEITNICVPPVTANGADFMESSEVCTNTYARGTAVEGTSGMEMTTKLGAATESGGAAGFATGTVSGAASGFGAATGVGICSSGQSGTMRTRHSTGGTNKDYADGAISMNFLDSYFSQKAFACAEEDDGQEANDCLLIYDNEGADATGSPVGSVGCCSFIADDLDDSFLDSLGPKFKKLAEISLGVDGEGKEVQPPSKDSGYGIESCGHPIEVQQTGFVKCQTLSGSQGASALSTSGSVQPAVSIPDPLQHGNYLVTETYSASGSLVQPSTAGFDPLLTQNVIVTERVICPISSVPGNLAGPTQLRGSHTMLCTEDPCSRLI
ADAM17 inh: ADAM17 inhibition, QFRET primary screen; actives 0.83% (n = 370,000); AID 720648; recombinant ADAM17, EDANS/DABCYL FRET peptide cleavage; inhibition, % at 6.95 µM;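 active means inhibition above the mean of compounds lying between control limits plus 3 SD, set per campaign, cut at about 8.5% in these data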;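 further: 0% = DMSO-only wells as the low control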
rCAG binder: binds r(CAG) RNA repeats; actives 1.3% (n = 370,000); inhibition, % at 3 µM; r(CAG) RNA repeat, TO-PRO-1 dye displacement fluorescence;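 active means inhibition above the plate cutoff, the mean of all test compounds on that plate plus 3 SD, cut at about 35% in these data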;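 further: 0% = DMSO alone and 100% = 100 µM mitoxantrone as full dye displacement; higher means more dye released from RNA so lower well fluorescence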
ADAM10 inh: inhibitors of human ADAM10. O14672. recombinant ADAM10, EDANS/DABCYL FRET peptide cleavage, 3 h. inhibition, % at 7 µM. actives 0.62% (n = 370,000). AID 720582;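 active means inhibition above a per-campaign cutoff equal to the mean of compounds falling between control-based bounds plus 3 SD, cut at about 20% in these data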;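 further: 0% = DMSO wells while the 100% control is not disclosed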
KLK7 zymogen act: activates the human kallikrein-7 zymogen; P49862; purified proKLK7, EDANS-DABCYL substrate fluorescence; 100% is mature enzyme control, 0% vehicle; activation, % at 7 µM; actives 0.9% (n = 370,000);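 active means activation above the mean of all tested compounds plus 3 SD, computed per campaign excluding outliers beyond control limits, cut at about 13% in these data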
rCAG bind conf: r(CAG) RNA repeat binding, confirmation; shares compounds with rCAG binder; TO-PRO-1 dye displacement fluorescence; inhibition, % at 3 µM; actives 70% (n = 4,300);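 active means inhibition above a per-plate cutoff, the mean inhibition of sample wells plus 3 SD, cut at about 35% in these data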;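 further: loss of TO-PRO-1 fluorescence as compound displaces dye from 1x1 AA loop RNA; 0% = DMSO only wells and 100% = 100 µM mitoxantrone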
DNA CAG counter: DNA CAG dye complex inhibition counter-screen; shares compounds with rCAG binder; d(CAG) DNA oligo TO-PRO-1 dye displacement, fluorescence; inhibition, % at 3 µM; actives 94% (n = 4,300);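 active means inhibition above its plate's cutoff, the mean test-well inhibition plus 3 SD, cut at about 4.8% in these data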;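 further: 0% = DNA dye mix with DMSO and 100% = 100 µM mitoxantrone; hits displace the dye from DNA and so lower well fluorescence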
* = called active by the depositor; i = inactive; ? = inconclusive; · = not tested or not shown.

SMILES	MPTP block	DSG3 Ab inh	ADAM17 inh	rCAG binder	ADAM10 inh	KLK7 zymogen act	rCAG bind conf	DNA CAG counter
O=C1OC(c2cccs2)=N/C1=C/c1ccc(-c2cccc(C(=O)O)c2)o1	4	97	-1	18	-9	1	·	·
O=C(CN1C(=O)c2cccc3cccc1c23)Nc1ccc(S(=O)(=O)Nc2nccs2)cc1	·	101	-29	67*	-92	-7	47*	17*
O=C(O)c1cccc(Nc2nc3ccccc3nc2NS(=O)(=O)c2ccccc2)c1	0	97	-1	36*	-12	0	39*	12*
Cc1ccc(O)c(Cn2nnc3ccccc32)c1	2	103	-5	5	-15	1	·	·
O=C(O)c1cc(NC(=S)NC(=O)C(c2ccccc2)c2ccccc2)ccc1Cl	0	101	2	41*	5	0	29	6.9*
CN(c1ccccc1)S(=O)(=O)c1ccc(C(=O)Nc2nnc(-c3ccco3)o2)cc1	0	89	5	42*	13	-1	36*	13*
COC(=O)c1sc(S(=O)(=O)Nc2ccc(Br)cc2)c(C(=O)OC)c1C	29	98	1	57*	7	0	42*	14*
Cc1cc(C)cc(Nc2nc3c([nH]2)c(=O)n(C)c(=O)n3C)c1	21	104	1	58*	-1	0	18	13*
O=C(c1ccco1)N1N=C(c2cccs2)CC1c1cc([N+](=O)[O-])ccc1O (centres undefined)	2	111	3	54*	8	0	35*	13*
CC(C)C1Nc2ccc(C(=O)O)cc2C2C=CCC21 (centres undefined)	-4	101	-7	56*	-11	0	29	7.3*
Cc1cc(/N=C/C=C2/N(C)c3ccccc3C2(C)C)n(CCC#N)n1	-1	88	-1	3	-23	1	·	·
C[C@H](O)[C@@H]1CN2CCc3c([nH]c4c(-c5ccccc5)cccc34)[C@@H]2C[C@@H]1N(C)C(=O)Nc1ccccc1	·	·	-10	10	-43	-1	·	·
Cn1c(SCC(=O)NCc2ccccc2)nnc1-c1ccc(NC(=O)CCc2ccccc2)cc1	2	106	-2	-4	7	1	·	·
CS(=O)(=O)c1ccc2nc(NC(=O)c3cccc(NS(=O)(=O)c4ccc(F)c(F)c4)c3)sc2c1	44	·	0	59*	-8	0	60*	25*
O=c1c2ccccc2oc2cc(OCc3ccc(F)cc3)cc(O)c12	2	100	-19	5	-46	-2	·	·
CCOc1ccccc1NC(=O)CCN1CCN(S(=O)(=O)c2ccc(Br)cc2)CC1	-1	115	-1	36*	0	0	3	1
CCN(CC)C(=O)CSc1nc2c(sc(=S)n2-c2ccc(C)cc2C)c(=O)[nH]1	2	106	3	39*	10	0	46*	15*
COc1ccc(/C=C2\C(=O)NC(=S)N2C(=O)c2ccc(C)cc2)cc1	7	100	-3	58*	5	-1	76*	35*
NC(=O)c1sc2nc3c(c(-c4ccco4)c2c1N)CCC3	0	110	-13	43*	-36	1	4	4
N#Cc1ccccc1NC(=O)COC(=O)c1cccs1	-1	114	-3	2	2	0	·	·
COc1ccc(NC(=O)CSc2nc(O)cc(=O)n2-c2ccc(OC)cc2)cc1	0	·	4	40*	1	0	13	4.5*
CCC[C@H](CN[C@@H](CNC)[C@H](C)CC)NCCc1cc(C(F)(F)F)cc(C(F)(F)F)c1	10	109	2	-1	2	0	·	·
COc1cc(C(=O)OCc2csc(CC(=O)Nc3ccccc3C)n2)ccc1OCC(C)C	-2	102	-2	2	-10	0	·	·
COc1ncnc2sc(-c3ccccc3)cc12	0	120	2	2	8	0	·	·
CCOc1ccccc1-c1nc(-c2ccncc2)no1	0	96	-2	-9	-7	0	·	·
SMILES	MPTP block	DSG3 Ab inh	ADAM17 inh	rCAG binder	ADAM10 inh	KLK7 zymogen act	rCAG bind conf	DNA CAG counter
CN(C)c1ccc2cc(S(=O)(=O)O)cc(O)c2c1	0	84	-159	59*	i	-15	33	10*
CC1(C(=O)NS(=O)(=O)c2ccccc2Cl)CCN1C(=O)CC(c1ccccc1)c1ccccc1 (centres undefined)	-1	·	-2	50*	-5	1	45*	9.2*
COc1cc(S(=O)(=O)NC(Cc2c[nH]c3ccccc23)C(=O)O)ccc1NC(C)=O (centres undefined)	0	107	-1	3	6	0	·	·
CC(C)(C)S(=O)(=O)N1C[C@H]2CC(=O)C(CCO)=C2[C@@H]1CCO	·	·	0	4	3	0	·	·
O=C(O)c1cc(N/N=C/c2ccc(-c3ccc(F)cc3)o2)ccc1Cl	-1	·	-16	56*	-18	0	38*	12*
N#Cc1c(N2C(=O)Nc3ccccc3N2O)sc2c1CCCCCC2	-1	113	0	45*	-1	0	34	11*
O=C(NC1CCCC1)c1ccc(Cn2c(=O)[nH]c3ccsc3c2=O)cc1	0	101	-5	-1	0	0	·	·
CC(=O)c1c(O)c(C)c(O)c2c1OC1=CC(=O)C(C(C)=O)C(=O)[C@@]12C (some centres undefined)	0	95	3	42*	10	0	14	3
CC(C)CCN1C(=O)c2ccc(C(=O)Nc3ccccc3C(=O)O)cc2C1=O	2	94	1	55*	4	1	80*	51*
COc1cc(/C=N\NC(=O)c2c(C)nc3cc(C)ccn23)ccc1O	-1	107	-6	-4	-17	0	·	·
O=C(N[C@@H](Cc1cccnc1)C(=O)N1CCC[C@H]1C(=O)NC1CCCC1)C1CCCC1	·	·	-2	2	-2	0	·	·
CCOc1ccc(NC(=NCc2ccc3c(c2)OCO3)SC2CC(=O)N(c3ccc(C(=O)O)cc3)C2=O)cc1 (centres undefined)	-2	97	3	78*	16	0	85*	54*
C/C(N)=C(/C#N)C(=O)CSc1nnc(SCc2ccc(Cl)cc2)s1	1	92	-3	2	-3	0	·	·
COCCN1Cc2cc(C(=O)OC)c3c(c2C1=O)c1cc(OC)ccc1n3S(=O)(=O)c1ccc(C)cc1	·	·	-6	14	-14	-2	·	·
CCOc1ccc2nc(NC(=O)CSc3cn[nH]n3)sc2c1	-1	110	3	4	16	-1	·	·
